# Results published in ChEMBL document CHEMBL5724796, “Tm Shift (DSF) assay results for EUbOPEN Chemogenomics Library” (2024).
# Several values for one entry are separate records, joined by “and”; a condition that tells them apart may be missing. Equal entries are not always repeated. Non-standard residues stand in square brackets, D forms with d. Residues, ends and D or L forms follow the SMILES beside them. *: point of attachment. Tyr(3-Cl) = N[C@@H](Cc1ccc(O)c(Cl)c1)C(=O)O; Benzoyl(3,5-Cl2) = O=C(c1cc(Cl)cc(Cl)c1)*; Lys(Et2) = CCN(CC)CCCC[C@H](N)C(=O)O; Gly(cPent) = N[C@H](C(=O)O)C1CCCC1; Cbz = O=C(OCc1ccccc1)*; NH(propargyl) = C#CCN*
# Assays:
# Conditions in all cases: Compound concentration 20.0 uM
# [1] = target: Tyrosine-protein kinase ABL1 (Homo sapiens) (UniProt P00519)
# Sequence of Tyrosine-protein kinase ABL1 (Homo sapiens) (P00519 whole entry): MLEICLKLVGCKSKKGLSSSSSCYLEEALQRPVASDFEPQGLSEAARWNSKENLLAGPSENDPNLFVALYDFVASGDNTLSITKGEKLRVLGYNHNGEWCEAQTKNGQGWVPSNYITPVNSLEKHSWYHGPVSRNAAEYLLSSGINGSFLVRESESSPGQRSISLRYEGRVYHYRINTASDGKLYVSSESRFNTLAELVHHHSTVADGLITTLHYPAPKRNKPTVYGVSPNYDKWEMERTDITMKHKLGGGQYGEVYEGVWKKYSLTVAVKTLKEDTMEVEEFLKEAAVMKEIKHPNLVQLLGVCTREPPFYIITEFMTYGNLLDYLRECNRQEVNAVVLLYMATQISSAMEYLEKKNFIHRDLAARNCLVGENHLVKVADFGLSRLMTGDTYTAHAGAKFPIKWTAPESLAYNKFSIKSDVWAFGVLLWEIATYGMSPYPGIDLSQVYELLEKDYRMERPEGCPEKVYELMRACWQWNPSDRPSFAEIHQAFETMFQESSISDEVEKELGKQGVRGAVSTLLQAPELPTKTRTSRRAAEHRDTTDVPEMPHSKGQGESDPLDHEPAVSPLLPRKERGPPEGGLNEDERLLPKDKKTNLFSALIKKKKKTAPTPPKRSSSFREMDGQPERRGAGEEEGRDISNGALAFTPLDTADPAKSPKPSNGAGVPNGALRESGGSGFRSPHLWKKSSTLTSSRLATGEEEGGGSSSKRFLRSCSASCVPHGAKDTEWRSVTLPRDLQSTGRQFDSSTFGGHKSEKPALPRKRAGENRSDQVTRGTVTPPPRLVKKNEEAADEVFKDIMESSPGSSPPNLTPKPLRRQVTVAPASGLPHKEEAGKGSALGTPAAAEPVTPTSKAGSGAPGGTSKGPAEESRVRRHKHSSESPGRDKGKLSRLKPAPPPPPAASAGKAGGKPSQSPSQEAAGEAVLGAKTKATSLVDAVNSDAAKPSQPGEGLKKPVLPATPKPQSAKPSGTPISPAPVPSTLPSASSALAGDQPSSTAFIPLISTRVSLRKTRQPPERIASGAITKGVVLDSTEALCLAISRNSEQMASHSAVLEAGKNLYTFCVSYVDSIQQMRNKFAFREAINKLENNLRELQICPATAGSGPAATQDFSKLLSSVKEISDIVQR
# [2] = target: Bromodomain-containing protein 4 (Homo sapiens) (UniProt O60885)
# [3] = target: Cyclin-dependent kinase 2 (Homo sapiens) (UniProt P24941)
# [4] = target: Casein kinase I isoform delta (Homo sapiens) (UniProt P48730)
# Sequence of Casein kinase I isoform delta (Homo sapiens) (P48730 whole entry, looked up, canonical isoform): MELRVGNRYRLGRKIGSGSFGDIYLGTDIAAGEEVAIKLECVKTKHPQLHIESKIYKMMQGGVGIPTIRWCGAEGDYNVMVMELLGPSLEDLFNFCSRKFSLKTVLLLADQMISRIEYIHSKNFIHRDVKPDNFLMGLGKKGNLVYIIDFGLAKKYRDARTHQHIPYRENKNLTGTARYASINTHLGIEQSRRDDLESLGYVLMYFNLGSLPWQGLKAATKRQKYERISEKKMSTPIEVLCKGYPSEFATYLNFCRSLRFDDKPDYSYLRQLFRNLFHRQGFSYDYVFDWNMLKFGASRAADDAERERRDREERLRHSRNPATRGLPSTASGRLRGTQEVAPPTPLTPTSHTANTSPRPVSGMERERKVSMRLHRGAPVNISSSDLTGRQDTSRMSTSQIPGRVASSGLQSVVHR
# [5] = target: Glycogen synthase kinase-3 beta (Homo sapiens) (UniProt P49841)
# Sequence of Glycogen synthase kinase-3 beta (Homo sapiens) (P49841 whole entry, looked up): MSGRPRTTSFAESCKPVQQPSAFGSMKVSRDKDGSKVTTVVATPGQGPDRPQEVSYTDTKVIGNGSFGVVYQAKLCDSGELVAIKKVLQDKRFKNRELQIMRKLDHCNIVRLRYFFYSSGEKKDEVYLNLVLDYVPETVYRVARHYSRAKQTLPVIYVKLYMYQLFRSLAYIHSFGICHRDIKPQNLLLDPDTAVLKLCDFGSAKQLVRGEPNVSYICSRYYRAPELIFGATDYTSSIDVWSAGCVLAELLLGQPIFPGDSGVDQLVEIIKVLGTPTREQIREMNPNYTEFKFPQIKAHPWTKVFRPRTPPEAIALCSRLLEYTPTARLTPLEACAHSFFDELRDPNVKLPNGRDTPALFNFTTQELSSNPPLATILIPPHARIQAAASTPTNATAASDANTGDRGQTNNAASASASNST
# [6] = target: Mitogen-activated protein kinase 1 (Homo sapiens) (UniProt P28482)
# Sequence of Mitogen-activated protein kinase 1 (Homo sapiens) (P28482 whole entry): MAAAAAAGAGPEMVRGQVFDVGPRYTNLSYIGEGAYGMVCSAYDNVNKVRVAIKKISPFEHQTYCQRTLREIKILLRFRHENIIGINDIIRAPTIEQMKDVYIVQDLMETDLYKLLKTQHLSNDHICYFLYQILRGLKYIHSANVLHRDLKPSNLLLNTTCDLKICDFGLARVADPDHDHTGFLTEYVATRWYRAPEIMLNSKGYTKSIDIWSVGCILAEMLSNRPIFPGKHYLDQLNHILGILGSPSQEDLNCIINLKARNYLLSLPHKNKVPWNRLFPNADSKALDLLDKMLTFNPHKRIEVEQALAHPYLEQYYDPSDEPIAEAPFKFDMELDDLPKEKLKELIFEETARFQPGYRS
# [7] = target: T1, Aurora kinase A (Homo sapiens) (UniProt O14965)
# T1 sequence (whole entry): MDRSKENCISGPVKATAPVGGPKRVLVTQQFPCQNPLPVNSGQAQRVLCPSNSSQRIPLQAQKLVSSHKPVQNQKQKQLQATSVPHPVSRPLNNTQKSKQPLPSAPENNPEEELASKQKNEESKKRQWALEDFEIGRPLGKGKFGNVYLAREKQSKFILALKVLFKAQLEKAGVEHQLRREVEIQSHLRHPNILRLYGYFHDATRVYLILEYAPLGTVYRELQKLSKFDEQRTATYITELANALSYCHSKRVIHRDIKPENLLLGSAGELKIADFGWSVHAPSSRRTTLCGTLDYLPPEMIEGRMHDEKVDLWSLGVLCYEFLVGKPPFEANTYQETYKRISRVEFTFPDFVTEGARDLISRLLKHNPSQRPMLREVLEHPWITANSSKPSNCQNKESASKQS
# [8] = target: T2, Transcription intermediary factor 1-alpha (Homo sapiens) (UniProt O15164)
# T2 sequence (whole entry): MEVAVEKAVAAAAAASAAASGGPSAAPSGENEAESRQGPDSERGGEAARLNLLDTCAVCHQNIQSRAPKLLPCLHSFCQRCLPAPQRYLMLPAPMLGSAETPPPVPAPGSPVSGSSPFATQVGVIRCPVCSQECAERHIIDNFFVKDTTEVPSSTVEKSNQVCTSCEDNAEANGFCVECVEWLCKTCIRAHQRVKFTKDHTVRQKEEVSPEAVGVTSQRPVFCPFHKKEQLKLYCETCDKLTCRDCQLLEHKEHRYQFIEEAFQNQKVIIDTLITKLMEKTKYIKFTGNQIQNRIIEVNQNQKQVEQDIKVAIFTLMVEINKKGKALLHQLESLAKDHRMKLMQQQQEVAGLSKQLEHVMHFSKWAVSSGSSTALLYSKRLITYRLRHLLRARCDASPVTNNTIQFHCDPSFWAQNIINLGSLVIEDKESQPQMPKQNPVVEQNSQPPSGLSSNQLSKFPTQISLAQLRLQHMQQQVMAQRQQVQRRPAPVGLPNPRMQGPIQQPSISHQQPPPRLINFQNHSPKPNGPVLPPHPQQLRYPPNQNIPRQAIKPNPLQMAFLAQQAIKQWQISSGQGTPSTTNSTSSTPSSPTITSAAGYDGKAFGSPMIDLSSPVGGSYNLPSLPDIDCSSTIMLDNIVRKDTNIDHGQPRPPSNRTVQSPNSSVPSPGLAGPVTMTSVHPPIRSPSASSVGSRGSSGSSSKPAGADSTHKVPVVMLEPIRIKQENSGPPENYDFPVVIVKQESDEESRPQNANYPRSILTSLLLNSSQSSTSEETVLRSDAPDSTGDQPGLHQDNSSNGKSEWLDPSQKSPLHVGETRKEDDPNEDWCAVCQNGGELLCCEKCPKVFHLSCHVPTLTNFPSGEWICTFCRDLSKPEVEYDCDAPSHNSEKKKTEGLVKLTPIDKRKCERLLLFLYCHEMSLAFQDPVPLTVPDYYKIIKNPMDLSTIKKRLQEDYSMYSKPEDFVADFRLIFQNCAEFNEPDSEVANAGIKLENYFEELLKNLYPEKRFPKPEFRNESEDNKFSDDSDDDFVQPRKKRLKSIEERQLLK
Compound,ΔTm [1],ΔTm [2],ΔTm [3],ΔTm [4],ΔTm [5],ΔTm [6],ΔTm [7],ΔTm [8]
O=C(O)C1=CCCN(CCON=C(c2ccccc2)c2ccccc2)C1,0.08 °C,-0.61 °C,0.73 °C,-0.14 °C,0 °C,0.02 °C,-1.31 °C,1.41 °C
Fc1ccc(CNc2ncnc3ccc(F)cc23)cc1,1.11 °C,-2.88 °C,0.04 °C,0.46 °C,0.18 °C,0.19 °C,-1.03 °C,-0.4 °C
CCc1c(C#N)c(S[C@@H](C(N)=O)c2ccccc2)nc(N(C)C)c1C#N,0.6 °C,-2.37 °C,0.24 °C,-0.69 °C,0.35 °C,0.45 °C,-2.54 °C,0.58 °C
O=C(NCc1ccc(Cl)cc1)C1CCN(S(=O)(=O)c2cc(Cl)cc(Cl)c2)CC1,0.35 °C,-2.83 °C,0.17 °C,-0.37 °C,-1.43 °C,0.06 °C,-1.55 °C,0.02 °C
COc1ccc2c(c1)OC(C)(C)C(c1ccccc1)C2c1ccc(OCCN2CCCC2)cc1 (stereo unspecified),-0.02 °C,-3.83 °C,-2.04 °C,-0.1 °C,0 °C,-2.68 °C,0.51 °C,-3.44 °C
O=C(O)c1cccc(-c2ccc(-c3cn(C(=O)N4CCCCC4Cc4ccccc4)nn3)cc2)c1 (stereo unspecified),-0.1 °C,-2.23 °C,-0.87 °C,-4.82 °C,-4.03 °C,0.56 °C,-3.62 °C,-0.34 °C
C[C@@H]1CCC[C@H](C)N1NC(=O)c1ccc(Cl)c(S(N)(=O)=O)c1,0.07 °C,-0.69 °C,0.04 °C,-0.23 °C,-0.93 °C,0.04 °C,-1.59 °C,0.4 °C
CCCN(CCC)c1ccc(C=O)cc1Br,0.01 °C,-2.88 °C,-0.15 °C,-0.24 °C,-0.05 °C,0.17 °C,-2.25 °C,-0.42 °C
CCCOc1cccc(Oc2cc3c(cc2NS(=O)(=O)c2cccc(C(=O)NCCOCCOCCOCC(=O)N[C@H](C(=O)N4C[C@H](O)C[C@H]4C(=O)NCc4ccc(-c5scnc5C)cc4)C(C)(C)C)c2)n(C)c(=O)n3C)c1,0.11 °C,-8.44 °C,-3.98 °C,0.83 °C,-4.03 °C,0 °C,-2.91 °C,-3.82 °C
Cc1cc(-n2cccc2)c(S(C)(=O)=O)cc1C(=O)N=C(N)N,0.53 °C,-2.59 °C,-0.16 °C,-0.26 °C,-0.28 °C,0.62 °C,-2.33 °C,-0.16 °C
O=C(C1CC1)N1CC[C@@H](Cc2n[nH]c(=O)n2-c2ccc(-c3ccc4occc4c3)cc2)C1,0.72 °C and 0.71 °C,-1.91 °C and -3.51 °C,-0.31 °C and -0.16 °C,0.35 °C and -0.18 °C,-0.54 °C and 0.29 °C,0.34 °C and 0.05 °C,-4.5 °C and -1.89 °C,-1.14 °C and -0.89 °C
O=C(C[C@@H](C(F)F)n1ccc(F)n1)N1CCC(O)(Cn2cnc3c(cnn3-c3ccc(F)cc3)c2=O)CC1,0.8 °C,-3.01 °C,0.2 °C,0.03 °C,-0.6 °C,0.27 °C,-2.33 °C,1.94 °C
C[C@@H]1O[C@@H](CC(=O)O)CC2=C1C(=O)c1c(O)cccc1C2=O,0.53 °C,-3.04 °C,0.21 °C,-1.39 °C,-2.21 °C,-0.24 °C,-2.94 °C,-2.3 °C
"C#CCNC(=O)[C@H](CO)NC(=O)[C@H](CCCCN(CC)CC)NC(=O)[C@@H](NC(=O)[C@@H](NC(=O)[C@H](Cc1ccc(O)c(Cl)c1)NC(=O)c1cc(Cl)cc(Cl)c1)C1CCCC1)[C@@H](C)CC ({Benzoyl(3,5-Cl2)}-[Tyr(3-Cl)][Gly(cPent)]I[Lys(Et2)]S-{NH(propargyl)})",0.75 °C,-3.03 °C,0.1 °C,0.08 °C,-0.72 °C,0.49 °C,-2.28 °C,0 °C
COc1cc2c(cc1-c1c(C)noc1C)[nH]c1nc(C)nc(-c3ccnc4ccccc34)c12,0.56 °C,11.5 °C,-0.3 °C,-0.15 °C,0.97 °C,0.15 °C,-2.62 °C,-0.1 °C
CC(=O)O[C@]1(C(C)=O)CC[C@H]2[C@@H]3CCC4=CC(=O)CCC4=C3[C@@H](c3ccc(N(C)C)cc3)C[C@@]21C,0.29 °C,-2.72 °C,-0.32 °C,0.22 °C,-0.83 °C,-0.05 °C,-1.14 °C,-1.79 °C
CN1C(=O)c2c(nn(Cc3ccc(-c4cccc(F)n4)cc3)c2Nc2ccccc2)N2C1=N[C@@H]1CCC[C@@H]12,0.2 °C,0.64 °C,-0.42 °C,-0.09 °C,2.76 °C,0.5 °C,-0.82 °C,0.46 °C
CC(C)Nc1cc(-c2c[nH]c(C(=O)N[C@H](CO)c3cccc(Cl)c3)c2)c(Cl)cn1,1.43 °C,6.89 °C,8.63 °C,0.57 °C,14.2 °C,-1.26 °C,13.7 °C,0.98 °C
Cc1cc(N2C[C@@H](C)N[C@@H](C)C2)ncc1-c1ccc(-c2nc3c(ccn3C)c(=O)[nH]2)cc1,1.3 °C,-0.52 °C,0.78 °C,0.59 °C,0.66 °C,0.08 °C,-1.4 °C,0.61 °C
CNC[C@@H](O)COc1ccc(Cl)c(-c2nc(-c3c(C)noc3C)c(C)c(N3CC4(CCN(C(=O)OC)CC4)C3)n2)c1,0.37 °C,-2.53 °C,0.32 °C,0.05 °C,-0.26 °C,-2.08 °C,0.12 °C,0.65 °C
O=CC1CCCN1C(=O)C1CCCN1C(=O)OCc1ccccc1 (stereo not drawn) (Cbz-Pro-Pro-aldehyde; configuration not given here),0.3 °C,-1.06 °C,-0.15 °C,0.22 °C,-0.2 °C,0.12 °C,-0.83 °C,-0.47 °C
CN1CC[C@@H](Oc2ccc(F)c(-c3nc4c(o3)C(=O)c3ccccc3C4=O)c2Cl)C1,0.09 °C,0.99 °C,0.38 °C,-0.29 °C,-0.09 °C,0.24 °C,-1.95 °C,-0.66 °C
